Molecules are shown by their SMILES. Screen size: about 2,100 compounds; about 650 (31%) were called active. Not shown: some 16% with an inconclusive outcome. The call rests on the fitted dose curve; in most records, active means well fitted inhibition curve with a large enough effect; inconclusive means small, poorly fitted or top-dose-only effect; inactive means flat fitted curve, though single readings scatter. The list shows a part of the results. Entries that show only a call come without a potency.
Potency means the concentration at half of the fitted maximal effect.

The nature of the experiment: qHTS for inhibitors of Vif-A3G interactions: Cherry picks. Further: nearly all actives have a fitted effect of over 80% in size. The settings on record: HeLa A3G-eYFP + Vif (tagged APOBEC3G with the HIV-1 protein that degrades it), 24 h; Potency: eYFP fluorescence increase; series mostly up to 36.9 µM. An outline of the steps: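 HeLa cells stably expressing A3G-eYFP and Vif, cultured overnight then exposed to compounds at several concentrations for 24 hours at 37 C, 5% CO2; cellular yellow fluorescence (488 nm ex, 500-530 nm em) imaged on Acumen, MG132 positive control.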
On to `Cc1ccc(NC(=O)c2c(C)nc3sc(C(=O)NC4CCCC4)c(N)c3c2-c2ccco2)c(C)c1`, for which the Potency was 20.6 µM (active).

On to `COc1ccc(C2=NOC(C(=O)NCc3cccs3)C2)cc1OC` (configuration not stated), for which the Potency result is “inactive”.

As to `O=C1S/C(=C\c2ccc(N3CCOCC3)o2)C(=O)N1c1ccccc1`, the Potency is 2.8 µM (active).

Take `COc1cc(OC)c(OC)cc1/C=C1\Oc2cc(OCC(=O)N3Cc4ccccc4C[C@H]3C(=O)O)ccc2C1=O`: the Potency is 4.11 µM (active).

On to `O=C1S/C(=C/c2ccc(N3CCOCC3)o2)C(=O)N1Cc1ccc(F)cc1`, for which the Potency is 2.8 µM (active).

Take `CCN(CC)c1ccc(/C=N/NC(=S)NC)c(O)c1`: the Potency result is “inactive”.

For the compound `O=C(N=c1ccn(-c2nc3ccccc3nc2NS(=O)(=O)c2ccc(Cl)cc2)cc1)c1cccs1`, the Potency was 16.4 µM (active).

As for `CCSc1nc2ccccc2n1C(=O)/C=C/c1ccc(OC)c(OC)c1`, the Potency result is “inactive”.

For `O=C1C=CC(O)(c2cc(=O)c3c(O)cc(O)cc3o2)C=C1`, the Potency result is “inactive”.

With `CN(C)c1ccc(/C=C/c2ccnc3ccccc23)cc1`, the Potency was 18.4 µM (active).

Take `Cc1ccc(F)c(S(=O)(=O)NC(=O)C2(C)CCN2C(=O)Cc2ccc(Cl)cc2Cl)c1` (configuration not stated): the Potency entry was “inactive”.

Turning to `CN(C)c1ccc(/C=C/c2ccnc3ccc(Br)cc23)cc1`, the Potency is 2.59 µM (active).

Consider `CCOc1ccccc1C(=O)Nc1ccsc1C(=O)OC`, for which the Potency entry was “inactive”.

In the case of `COc1cccc(-c2ccc3c(N)c(C(=O)c4ccc(Br)cc4)sc3n2)c1`, the Potency is 16.4 µM (active).

In the case of `Cc1nnc(SCC(=O)NCc2ccccc2F)c2nn(-c3ccc(Cl)cc3)c(C)c12`, the Potency entry was “inactive”.

For the compound `O=C1Nc2ccc(Br)cc2C12NNc1ccccc1O2` (configuration not stated), the Potency is 17.7 µM (active).

As for `O=C(NCc1ccc2c(c1)OCO2)c1cc([N+](=O)[O-])ccc1N1CCOCC1`, the Potency entry was “inactive”.

Consider `CCNc1ccc(Br)cc(C(=O)/C=C/c2ccc3c(c2)OCO3)c1=O`, for which the Potency was 18.4 µM (active).

As to `Cc1ccc2nc(SCC(=O)Nc3ccc4sc(C)nc4c3)c(C#N)cc2c1`, the Potency was 18.4 µM (active).

As for `CCCc1nc2c(C)cc(Br)cn2c1Cc1ccccc1`, the Potency result was “inactive”.

In the case of `CCOc1ncccc1C(=O)OCc1ccc(C(=O)OC)cc1`, the Potency result is “inactive”.

Consider `COC(=O)C1=C(C)NC2=C(C(=O)CC(c3cccs3)C2)C1c1ccsc1` (configuration not stated), for which the Potency result is “inactive”.

For the compound `CCN1CCN(c2c(/C=C3\SC(=S)N(Cc4ccco4)C3=O)c(C)c(C#N)c(=O)n2C)CC1`, the Potency is 18.4 µM (active).

Take `COc1cc(/C=C2/SC(=S)N(Cc3ccccc3)C2=O)cc(OC)c1O`: the Potency entry is “inactive”.

For the compound `COc1ccc(S(=O)(=O)Nc2cc(Sc3ncn[nH]3)c(O)c3ccccc23)cc1`, the Potency entry was “inactive”.

Regarding `CCOC(=O)c1c(C)nc2sc(C(=O)Nc3ccc(OC)cc3)c(N)c2c1-c1ccc(OC)cc1`, the Potency result is “inactive”.

In the case of `CN[C@H]1CCc2cc(OC)c(OC)c(OC)c2-c2ccc(N(C)CC(OC)OC)c(=O)cc21`, the Potency result is “inactive”.

Values taken from PubChem BioAssay AID651812 (National Center for Advancing Translational Sciences (NCATS), 2012).
